Hit rate of the full screen: of about 52,000 compounds, about 4,300 (8.3%) were called active. The sample holds actives, similar compounds and a random draw of the others, so the mix is not that of the screen. A number with no mark means an inactive call. No stated cut-off is given here; in the data, active means survival mostly below about 52% (no sharp cut-off); inactive means mostly above about 56%.

For the test, the system named is DeltatarO mutant. The experiment in a line: growth inhibition of S. aureus wild type versus tarO mutant, primary screen, teichoic acid synthesis inhibitors, RN4220, OD600 (AID 463173). To be noted: OD600, 18 h, stronger effect = lower value, screened at 18.75 µg/mL (by protocol).
Regarding `COc1ccccc1-c1cc2nc(C)c(CCC(=O)Nc3ccc(Br)c(C)c3)c(C)n2n1`, the survival is 67%.
With `CCOc1ccc2oc(=O)cc(CN3CCN(c4ccc(Cl)cc4)CC3)c2c1` the figure was 97%.
With `Cc1oc(-c2cccc(Cl)c2)nc1Cn1c(SCc2ccc(F)cc2)nc2cccnc21`, the survival was 85%.
With `CCOC(=O)C1CCCN(C(=O)c2ccc3c(c2)N(Cc2ccc(Cl)cc2)C(=O)c2ccccc2S3=O)C1` (stereo unspecified) the figure was 60%; with `CCc1ccc(C(=O)COC(=O)C(Cc2c[nH]c3ccccc23)NC(=O)c2ccc(Br)cc2)cc1` (stereo unspecified), 142%; with `CC(=O)Nc1ccc(-c2cc(C(=O)O)c3c(-c4ccccc4)[nH]nc3n2)cc1`, 56%.
As for `CCC(C)NC(=O)Cn1c(=O)cc(-c2ccccc2)c2c(C)nn(C)c21` (stereo unspecified), the survival was 70%.
For `CC(C)c1nn2c(=O)cc(COC(=O)C3CCCCC3)nc2s1` the value was 94%.
For `Cc1oc(-c2cccc(Cl)c2)nc1CN1CCC(C(=O)NCCCN2CCN(c3cccc(Cl)c3)CC2)CC1` the value was 63%; for `COc1cccc(OCc2cc(=O)n3cc(C)sc3n2)c1`, 40% (active); for `CCCn1c(SCc2nc(-c3ccc(OC)cc3OC)no2)nnc1-c1ccc(Cl)cc1`, 53%.
With `Cc1ccc(-n2nc3ccc(NC(=O)c4oc5ccc(C)cc5c4C)cc3n2)cc1` the figure was 38% (active); with `O=C(O)c1ccccc1C(=O)N1CCC(C(=O)c2ccccc2)CC1`, 104%.
In the case of `CCc1ccc(CNC(=O)CN2C(=O)c3cccnc3Oc3ccc(C)cc32)cc1`, the survival was 72%.
With `Cc1cccc(N2CCN(C(=O)c3cc(S(=O)(=O)N4CCC(C)CC4)cn3C)CC2)c1C` the figure was 58%; with `COc1ccc(CCNC(=O)c2cc(=O)[nH]c3ccc(S(=O)(=O)N4CCCCC4C)cc23)cc1OC` (stereo unspecified), 117%.
With `Cc1ccc(NC(=O)CCn2c(=O)c3cccn3c3ccccc32)cc1C` the figure was 46% (active); with `O=C1CC(N2CCCC2)C(=O)N1c1ccccc1` (stereo unspecified), 96%.
With `COc1ccc(C)cc1NS(=O)(=O)c1cc2c3c(c1)CC(=O)N3CCC2` the figure was 105%; with `COc1ccccc1CNC(=O)c1cccn1-c1nnc(N2CCCCC2)s1`, 37% (active).
On to `Cc1ccc(C)c(N2CCN(C3(c4ccccc4)C(=O)c4ccccc4C3=O)CC2)c1`, for which the survival is 98%.
With `Cc1ccc2[nH]c(C)c(CCNC(=O)c3cc4cc(Br)ccc4oc3=O)c2c1` the figure was 37% (active).
For `CCc1ccc(CN(Cc2ccco2)c2cnc(S(C)(=O)=O)nc2C(=O)Nc2cccc(C)c2)cc1`, the survival is 46%.
Consider `CCC(Oc1ccc(F)cc1)C(=O)Nc1nc(-c2ccc(F)cc2)ns1` (stereo unspecified), for which the survival was -2% (active).
For `Cc1cc(=O)n(CC(=O)Nc2ccc(Cl)c(Cl)c2)c(-n2nc(C)cc2C)n1` the value was 117%.
As to `Cc1cc2c(cc3c(SCc4cccc(F)c4)nnc(C)n32)o1`, the survival is 68%.
As for `COc1ccc(N2CCN(C(CNC(=O)C(=O)NCc3ccc(C)cc3)c3cccnc3)CC2)cc1` (stereo unspecified), the survival was 61%.
With `CN1C(=O)Cc2cc(S(=O)(=O)CCC(=O)N3CCN(c4ccc(Cl)cc4)CC3)ccc21` the figure was 86%.
With `COc1ccc(Cl)cc1NC(=O)c1ccc2nc(Cc3ccccc3)oc2c1` the figure was 101%; with `COc1ccc(CNC(=O)c2ccc3c(c2)CCN3S(=O)(=O)c2ccc(Cl)cc2)cc1`, 62%.
With `CNC(=O)C1CCC(Cn2c(=O)c3sccc3n(CC(=O)Nc3cc(C)cc(C)c3)c2=O)CC1` (stereo unspecified) the figure was 70%.
Turning to `Cc1ccc(Nc2cc(-c3ccccc3)nc(C)n2)cc1`, the survival is 24% (active).
For `COc1ccc(-n2c(C)nc3c(cnn3-c3ccc(C)c(C)c3)c2=O)cc1Cl` the value was 118%; for `COc1cc([N+](=O)[O-])ccc1NC(=O)N1CCN(c2cc(-c3noc(C)n3)ccc2C)CC1`, 94%; for `COc1ccc(CCNC(=O)c2cc3c(=O)[nH]c4ccc(C)cc4c3s2)cc1OC`, 64%.
For `Cc1cccc(NC(=O)Cn2c(=O)n(CCC(=O)N3CCc4ccccc4C3)c(=O)c3ccccc32)c1`, the survival was 88%.
With `Cc1ccc(N2C(=O)c3n[nH]c(C)c3C2c2ccc(Cl)cc2)cc1` (stereo unspecified) the figure was 6% (active); with `Cc1csc2nc(-c3cccc(NS(C)(=O)=O)c3)cn12`, 88%.
For `CCOCCc1nn2c(=O)cc(COC(=O)c3ccc(NC(=O)C(C)(C)C)cc3)nc2s1` the value was 83%.
With `O=C(CCn1c(=O)c2cccn2c2cccnc21)N1CCN(c2ccccc2)CC1` the figure was 102%; with `O=c1c2c3c(sc2nc(NCCO)n1-c1ccccc1)CCCC3`, 92%.
Consider `COc1ccccc1CNC(=O)CN1C(=O)CCc2cc(S(=O)(=O)N3CCOCC3)ccc21`, for which the survival is 135%.
With `COc1cc(NS(=O)(=O)c2cc3[nH]c(=O)[nH]c3cc2C)cc(OC)c1OC` the figure was 37% (active); with `N#Cc1c(NC(=O)c2cc3nc(-c4ccc(Br)cc4)cc(C(F)(F)F)n3n2)sc2c1CCCC2`, 32% (active).
For `Oc1ccccc1Nc1nc2ccccc2n2nnnc12` the value was 80%; for `Cc1ccc(OC(=O)c2ccco2)cc1C`, 61%; for `COc1ccc2[nH]c(=O)c(CN(C(=O)Nc3ccccc3)C3CCCC3)cc2c1`, 78%.
With `CCOc1ccc(Nc2oc(/C=C/c3cc(OC)c(OC)c(OC)c3)nc2C#N)cc1` the figure was 58%; with `CC(C)(C)NC(=O)c1cnn(-c2ccccc2)c1C1CCN(C(=O)OC(C)(C)C)CC1`, 78%.
For the compound `COc1cccc(/C=N/NC(=O)COc2c(C)cccc2C)c1O`, the survival is 88%.
`CCN(C(=O)C1CCCN(c2ncnc3c2nc2n3CCCCC2)C1)c1cccc(Cl)c1` (stereo unspecified): the survival is 82%.
With `COc1ccccc1Cn1ccn(CC(=O)Nc2c(C)cc(C)cc2C)c(=O)c1=O`, the survival is 41% (active).
For `CCc1cccc(NC(=O)Cn2c(C(=O)OC)cc3occc32)c1` the value was 92%; for `CCCN1CCN(CCCNC(=O)c2ccc3c(c2)sc2nc(-c4ccc(OC)cc4)cn23)CC1`, 73%; for `CN1CC(=O)N(CC(=O)Nc2ccc(Cl)c(C(F)(F)F)c2)c2ccccc2C1=O`, 85%.
As for `Cc1ccc2c(c1)N(C(=O)N1CCC(C(=O)NCc3cccs3)CC1)CC(C)O2` (stereo unspecified), the survival is 91%.
With `O=c1c(N2CCc3ccccc3C2)csc2ccc(Br)cc12` the figure was 78%.
As for `Cc1ccc(N=Cc2ccc(C)o2)cc1`, the survival was 98%.
With `COc1ccc(CCNC(=O)CN2C(=O)COc3ccc(C)cc32)cc1OC` the figure was 45% (active).
As for `COC(=O)c1c(N)n(-c2cc(Cl)cc(Cl)c2)c2nc3ccccc3nc12`, the survival is 44% (active).
For `CC(C)Cn1c(SCC(N)=O)nc2ccccc2c1=O` the value was 97%; for `COc1ccccc1CNC(=O)c1cccn1-c1nnc(N2CCCC2)s1`, 92%.
Consider `Cc1ccc(Cl)cc1-n1ncc2c(NC3CCCCC3)ncnc21`, for which the survival was 54%.
Regarding `Clc1ccccc1N1CCN(c2ncnc3c2c(-c2ccccc2)cn3-c2ccccc2)CC1`, the survival is 80%.
For `Cc1ccc(C)c(N2CCN(C(=O)CCn3c(=O)c4cccn4c4cccnc43)CC2)c1` the value was 58%; for `Cc1c(Cl)ccc2sc(NC(=O)c3ccc(S(=O)(=O)N4CCCc5ccccc54)cc3)nc12`, 55%; for `Cc1ccc(F)c(NC(=O)Nc2ccc3snnc3c2)c1`, 97%.
With `COc1ccc(OC)c(NC(=O)C(C)n2c(=O)cc(C)c3c(C)nn(-c4ccccc4)c32)c1` (stereo unspecified) the figure was 94%; with `Cc1cc(C)c(NC(=O)c2nc3ccccc3nc2N2CCCCC2)c(C)c1`, 90%; with `CCN(CCCNC(=O)CN1N=C(c2ccc(C)cc2)CCC1=O)c1ccccc1`, 0% (active).
With `CCN(CC)c1ccc2cc(-c3nc(-c4ccc(Cl)cc4Cl)cs3)c(=O)oc2c1` the figure was 37% (active); with `CCCOc1cccc(C(=O)N(Cc2ccc(C)o2)C2CCS(=O)(=O)C2)c1` (stereo unspecified), 90%; with `CCOc1ccc(CNC(=O)c2cc3c(=O)n(Cc4cccs4)ccc3nc2C)cc1`, 112%.
In the case of `CCCc1nc2nc(C)c(NS(=O)(=O)c3ccc(C)c(C)c3)c(=O)n2[nH]1`, the survival is 129%.
As to `Cc1ccc(C)c(NC(=O)C(c2ccccc2)N2Cc3ccccc3C2=O)c1` (stereo unspecified), the survival was 117%.
With `N#C/C(=C\c1ccc(-c2cccc(Cl)c2)o1)C(N)=O` the figure was 99%; with `COc1ccc(OC)c(NC(=O)CCCc2nnc3n(C(C)C)c(=O)c4sccc4n23)c1`, 74%; with `Cc1cc(C)cc(NC(=O)Cn2c(-c3cncs3)nc3ccccc32)c1`, 37% (active).
Turning to `Cc1ccccc1OCC(=O)Nc1ccc(-c2nc3cc(Cl)cc(Cl)c3o2)cc1`, the survival was 62%.
With `O=C(CSc1n[nH]c(-c2ccccc2Cl)n1)NCc1ccc(F)cc1` the figure was -4% (active); with `CCc1cccc(CC)c1NC(=O)Cn1nnc2sc3c(c2c1=O)CCCC3`, 142%.
With `COCCn1c(C)cc(O)c(C(c2ccccc2)N2CCN(CCO)CC2)c1=O` (stereo unspecified) the figure was 32% (active); with `O=C(Cn1c(=O)oc2cc(S(=O)(=O)N3CCCCCC3)ccc21)Nc1ccc(F)cc1F`, 84%; with `COc1ccc(OC)c(NC(=O)c2cc3cccc(OC)c3oc2=O)c1`, 77%.
For `COc1ccc(Cc2nnc(SCC(N)=O)o2)cc1` the value was 76%.
As for `CCC1CN(C(=O)Nc2cc(C)ccc2OC)c2cc(Cl)ccc2O1` (stereo unspecified), the survival is 44% (active).
For `FC(F)(F)c1cc(-c2ccccc2)nc2cc(-c3ccccc3)nn12` the value was 59%; for `CC(=O)c1ccc(N2CCN(C(=O)C3CCN(S(=O)(=O)c4cn(C)cn4)CC3)CC2)cc1`, 69%; for `CCOc1ccc(Cn2nnc(C(=O)Nc3ccc(Cl)cc3)c2N)cc1`, 88%.
Regarding `O=C(c1ccc(F)cc1F)N1CCC(c2nc(-c3ccc(S(=O)(=O)N4CCCC4)cc3)no2)CC1`, the survival is 97%.
Consider `COc1ccc2c(CNCc3cccs3)c(C(=O)O)n(Cc3ccc(C)cc3)c2c1`, for which the survival was 77%.

The values above are taken from PubChem BioAssay AID463173 (ICCB-Longwood Screening Facility, Harvard Medical School, 2010).
